Screening data (PubChem BioAssay)
DAT uptake mod: changed hDAT dopamine uptake under cocaine IC80, either direction, primary screen, cocaine antagonist project, cell-based, LLC-PK1 hDAT, [14C]-dopamine uptake, MLSMR | B-score at 10 µM | actives 1.3% (n = 110,000) | Sodium-dependent dopamine transporter (Homo sapiens), Q01959 | LLC-PK1 hDAT cells, [14C]-dopamine uptake with cocaine IC80; actives deviate in either direction | AID 449768, 2010;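 active = Z score or B-score, a plate-position-corrected score, falls beyond the plate's 99.7% confidence bounds, in either direction; inactive = both scores lie inside the 99.7% bounds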
Calb biofilm kill: clotrimazole potentiators killing Candida biofilms, primary screen, with clotrimazole, Alamar Blue; inhibition, % at 6 µM; actives 0.14% (n = 85,000); C. albicans biofilm + clotrimazole; AID 834, 2007;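 active = inhibition above 20%; inactive = inhibition below 20%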;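 note: preformed 24 hr biofilms exposed to compound for 48 hr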
HePTP inhibitor: inhibitors of human HePTP phosphatase, primary screen, biochemical, absorbance, leukemia target; Tyrosine-protein phosphatase non-receptor type 7 (Homo sapiens), P35236; recombinant HePTP phosphatase activity, OD absorbance; inhibition, % at 20 µM; actives 0.64% (n = 110,000); in the data active = inhibition above about 50%
Target sequence (P35236 whole entry, looked up): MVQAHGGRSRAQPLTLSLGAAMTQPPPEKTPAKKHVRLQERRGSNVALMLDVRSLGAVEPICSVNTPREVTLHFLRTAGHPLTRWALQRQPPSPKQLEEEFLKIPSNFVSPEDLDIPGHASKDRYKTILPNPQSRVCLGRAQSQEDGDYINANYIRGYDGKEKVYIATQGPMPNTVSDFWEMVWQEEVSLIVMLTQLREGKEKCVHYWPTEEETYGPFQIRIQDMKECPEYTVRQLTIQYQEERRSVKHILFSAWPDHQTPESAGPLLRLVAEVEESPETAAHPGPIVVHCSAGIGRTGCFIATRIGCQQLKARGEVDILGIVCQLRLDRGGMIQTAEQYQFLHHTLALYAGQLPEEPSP
TNAP act mid DEA: human TNAP enzyme activators, primary screen, biochemical, luminescent, intermediate phosphate acceptor level; Alkaline phosphatase, tissue-nonspecific isozyme (Homo sapiens), P05186; purified TNAP, CDP-star luminescence, 100 mM DEA, 30 min; active compounds read high; scale: 0 levamisole-inhibited, 1 vehicle-only enzyme; activation factor at 20 µM; 64,000 tested, under 10 active;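 active = activation factor of at least 2 at 20 µM, relative to controls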
PLAP activator: PLAP enzyme activators, biochemical, luminescence, HTS; Alkaline phosphatase, placental type (Homo sapiens), P05187; purified PLAP enzyme, luminescent substrate read-out; active compounds read high; activation fold at 20 µM; actives 1.2% (n = 96,000); in the data active = activation fold above about 2
D1 allo mod: D1 CRE-luciferase signal change, two-sided – cell-based, HEK293 D1, dopamine EC30, D1 allosteric modulator project, primary screen; B-score at 10 µM; actives 5.9% (n = 58,000); dopamine EC30 potentiation; actives deviate in either direction;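 active = luminescence count or its row- and column-corrected plate score outside the 99.7% band of the plate's sample wells, on either side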
Target sequence (P21728 whole entry, looked up): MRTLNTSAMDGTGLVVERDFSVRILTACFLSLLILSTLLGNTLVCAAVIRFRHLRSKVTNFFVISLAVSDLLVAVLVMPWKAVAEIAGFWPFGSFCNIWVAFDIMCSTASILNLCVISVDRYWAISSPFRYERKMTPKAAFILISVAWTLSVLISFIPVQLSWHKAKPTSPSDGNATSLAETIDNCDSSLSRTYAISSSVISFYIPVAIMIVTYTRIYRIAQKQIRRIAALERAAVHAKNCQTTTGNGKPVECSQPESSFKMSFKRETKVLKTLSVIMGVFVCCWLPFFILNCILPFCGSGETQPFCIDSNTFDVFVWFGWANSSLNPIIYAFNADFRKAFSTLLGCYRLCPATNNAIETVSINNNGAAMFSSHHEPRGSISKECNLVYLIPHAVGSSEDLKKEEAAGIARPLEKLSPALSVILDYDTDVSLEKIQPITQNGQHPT
D1 mod confirm: D1 receptor positive allosteric modulators, retest, confirmation, cell-based, HEK293 D1, CRE-luciferase, duplicate. shares compounds with D1 allo mod. dopamine EC30 potentiation; active compounds read high. luminescence at 10 µM. actives 88% (n = 2,200). AID 642, 2007;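 active = luminescence in either of two replicates above the same-plate mean plus 3 SD of the low-dose dopamine control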
D1 no dopamine: D1 receptor agonism without dopamine, confirmation, mechanism study for D1 allosteric modulator project, cell-based, HEK293 D1, CRE-luciferase, secondary assay 1; shares compounds with D1 allo mod; luminescence, no dopamine; active compounds read high; luminescence at 10 µM; actives 0.8% (n = 1,900); in the data active = luminescence above about 3900
Isoprot counter: isoproterenol response counter-screen activity for D1 modulators; shares compounds with D1 allo mod; HEK293 D1 CRE-luciferase, isoproterenol EC30 counter-screen; active compounds read high; luminescence at 10 µM; actives 63% (n = 2,200); AID 647;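 active = luminescence in either replicate above plate mean of wells with a partly effective reference agonist dose plus 3 SD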;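 note: isoproterenol raises cAMP through native beta-adrenoceptor Gs so signal bypasses D1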
Large screens that a line does not name were inactive (follow-up assays come after a bar, where shown). Only a selection was taken, and hits are over-represented in it overall.

COc1ccc(-c2nc(C#N)c(NCCCN(C)C)o2)cc1OC	none
O=c1c2cn[nH]c2nc(SCc2ccc3c(c2)OCCO3)n1-c1ccccc1	D1 allo mod 7.9 (no result: PLAP activator) | D1 mod confirm 11032 | D1 no dopamine inactive | Isoprot counter 4760
Cc1ccc(NC2c3ncccc3C(=O)N2C2CCCCC2)cc1C (stereo not drawn)	D1 allo mod 4.1 | D1 mod confirm 10752 | D1 no dopamine inactive | Isoprot counter 6560
S=C(Nc1cccc2ccccc12)N1CCN(C(c2ccccc2)c2ccccc2)CC1	none (no result: DAT uptake mod, Calb biofilm kill, TNAP act mid DEA, PLAP activator, D1 allo mod)
CCOC(=O)c1oc2ccc(OC)cc2c1NC(=O)CN1CCN(C)CC1	none (no result: HePTP inhibitor, TNAP act mid DEA, D1 allo mod)
CCOc1ccc(-c2cc3nc(C4CCN(C(=O)OC(C)(C)C)CC4)c(C(=O)O)cn3n2)cc1	DAT uptake mod 3.4, D1 allo mod 13 (no result: Calb biofilm kill) | D1 mod confirm 13012 | D1 no dopamine inactive | Isoprot counter 5244
CCCS(=O)(=O)c1c(S(=O)(=O)CCC)c2cc(CC)ccn2c1C(=O)OC	D1 allo mod 6.49 | D1 mod confirm 13540 | D1 no dopamine inactive | Isoprot counter 4544
O=C(Nc1ccc(Cl)cc1)Nc1nnc(Cc2ccccc2)s1	none (no result: DAT uptake mod, Calb biofilm kill, TNAP act mid DEA, PLAP activator, D1 allo mod)
C/C=C/Cn1c(SCc2ccc(Cl)cc2)nc2c1c(=O)[nH]c(=O)n2C	D1 allo mod 7.3 | D1 mod confirm 13964 | D1 no dopamine inactive | Isoprot counter 5136
COc1ccc(-c2cc(C(=O)NCc3ccccc3)no2)cc1OC	D1 allo mod 4.62 (no result: Calb biofilm kill) | D1 mod confirm 10196 | Isoprot counter 3320
CCCOc1ccc(N2C(=O)CC(N(CCc3ccc(OC)c(OC)c3)C(=O)CC)C2=O)cc1 (stereo not drawn)	none (no result: DAT uptake mod, Calb biofilm kill, TNAP act mid DEA, PLAP activator, D1 allo mod)
C/C=C/CSc1nc2c(c(=O)[nH]c(=O)n2C)n1CCC	D1 allo mod 14 | D1 mod confirm 14660 | D1 no dopamine inactive | Isoprot counter 3616
Cc1cc(Cl)ccc1NC(=O)/C=C/c1ccccc1	none (no result: DAT uptake mod, Calb biofilm kill, TNAP act mid DEA, PLAP activator, D1 allo mod)
COc1ccc(-c2nc(C#N)c(N3CCOCC3)o2)cc1OC	D1 allo mod 3.2 | D1 mod confirm 11200 | D1 no dopamine inactive | Isoprot counter 3116
CCOC(=O)c1oc2ccccc2c1NC(=O)COC	D1 allo mod 21 | D1 mod confirm 20772 | D1 no dopamine inactive | Isoprot counter 5264
COc1ccc(-c2nc(-c3cccs3)c(-c3cccs3)[nH]2)cc1O	D1 allo mod 2.8 | D1 mod confirm inactive | D1 no dopamine inactive | Isoprot counter inactive
CCOC(=O)C(NCCCO)c1ccccc1 (stereo not drawn)	D1 allo mod 2.8 | D1 mod confirm inactive | D1 no dopamine inactive | Isoprot counter inactive
COc1ccc(-c2cc(C(=O)N3CCOCC3)no2)cc1OC	D1 allo mod 5.96 (no result: Calb biofilm kill) | D1 mod confirm 11468 | D1 no dopamine inactive | Isoprot counter 3588
O=C(c1ccc(-c2ccc(Cl)cc2)o1)N1CCOCC1	none (no result: DAT uptake mod, Calb biofilm kill, TNAP act mid DEA, PLAP activator, D1 allo mod)
COC(=O)c1sc2ccccc2c1NC(=O)c1cccs1	D1 allo mod 19 | D1 mod confirm 20828 | D1 no dopamine inactive | Isoprot counter 5680
CCC(Oc1ccccc1)C(=O)Nc1nc2ccc(C)cc2s1 (stereo not drawn)	none (no result: DAT uptake mod, Calb biofilm kill, TNAP act mid DEA, PLAP activator, D1 allo mod)
CCOc1ccc(-c2noc(CCC(=O)NC)n2)cc1OCC	D1 allo mod 12.5 | D1 mod confirm 19240 | D1 no dopamine inactive | Isoprot counter 4300
CC(C)C(=O)Nc1ccc2oc(-c3ccc(Cl)cc3)nc2c1	none (no result: DAT uptake mod, Calb biofilm kill, TNAP act mid DEA, PLAP activator, D1 allo mod)
COc1ccc(-c2nc(C#N)c(N3CCC(C(N)=O)CC3)o2)cc1OC	none (no result: HePTP inhibitor, TNAP act mid DEA, D1 allo mod)
CCCCn1nc2cc(C(=O)NCC3CC3)ccc2c1OCC	none (no result: Calb biofilm kill, HePTP inhibitor, TNAP act mid DEA, D1 allo mod)
CC(=O)Nc1ccc(Sc2ccc(NC(C)=O)cc2)cc1	none (no result: DAT uptake mod, Calb biofilm kill, TNAP act mid DEA, PLAP activator, D1 allo mod)
C=CCN1C(=O)/C(=C\c2ccc(-c3ccc([N+](=O)[O-])cc3Cl)o2)C(=O)NC1=S	none (no result: DAT uptake mod, Calb biofilm kill, TNAP act mid DEA, PLAP activator, D1 allo mod)
C=CCSc1nc2ccccc2c(=O)[nH]1	D1 allo mod 3 | D1 mod confirm 9580 | D1 no dopamine inactive | Isoprot counter inactive
C=CCN1C(=O)/C(=C\c2cn(CCOc3cccc(OC)c3)c3ccccc23)SC1=S	none (no result: DAT uptake mod, Calb biofilm kill, TNAP act mid DEA, PLAP activator, D1 allo mod)
COc1ccc(CNC(=O)c2cc(-c3ccc(OC)c(OC)c3)on2)cc1	none
O=C(NCc1ccccc1)c1cc2nc(-c3ccccc3)cc(C(F)(F)F)n2n1	none (no result: DAT uptake mod, Calb biofilm kill, TNAP act mid DEA, PLAP activator, D1 allo mod)
CC1(C)CC(=O)c2cc(OCC(=O)NCCCN3CCN(c4ccccc4F)CC3)ccc2O1	D1 allo mod 5.6 | D1 mod confirm 6164 | Isoprot counter 10276
COc1ccc(S(=O)(=O)N(C)c2ccc(C(=O)N3CCOCC3)cc2)cc1OC	D1 allo mod 14.7 | D1 mod confirm 16652 | D1 no dopamine inactive | Isoprot counter inactive
COc1ccc(-c2cc(=O)oc3c(C)c(O)c(CN(C)C)cc23)cc1	D1 allo mod 3.6 | D1 mod confirm 9264 | D1 no dopamine inactive | Isoprot counter inactive
CCOC(=O)c1oc2ccccc2c1NC(=O)c1cc(OC)cc(OC)c1	D1 allo mod 4.7 | D1 mod confirm 13500 | Isoprot counter 3688
O=C1NCC(CN(c2ccccc2)c2ccccc2)O1 (stereo not drawn)	D1 allo mod 2.9 | D1 mod confirm 9384 | D1 no dopamine inactive | Isoprot counter 3892
COc1cccc(-n2c(SC3CCOC3=O)nc3ccccc3c2=O)c1 (stereo not drawn)	D1 allo mod 13 (no result: PLAP activator) | D1 mod confirm 13364 | D1 no dopamine inactive | Isoprot counter 4456
COc1ccc(S(=O)(=O)N2CCOCC2)cc1C(C)C	none
COc1cc(S(=O)(=O)N2CCOCC2)ccc1NC(=O)CSc1nnc(N)s1	D1 allo mod 4.8 | D1 mod confirm inactive | Isoprot counter inactive
NC(=O)c1oc2ccccc2c1NC(=O)c1nc2ccccc2s1	none
CCC(C)c1cc(S(=O)(=O)N2CCOCC2)ccc1OC (stereo not drawn)	D1 allo mod 9.5 | D1 mod confirm 11376 | Isoprot counter 3288
COc1cc(NC(=O)c2cccs2)cc(OC)c1	none
O=C(c1cc2ccccc2oc1=O)N1CCN(c2ccccn2)CC1	none
CCN(CC)S(=O)(=O)c1cc(C(=O)Nc2ccccc2OC)ccc1Cl	none (no result: DAT uptake mod, Calb biofilm kill, TNAP act mid DEA, PLAP activator, D1 allo mod)
